Measurements published in PubChem BioAssay (EPA / NIEHS).
Inconclusive results are not listed. Active and inactive are the calls of the source. The calls were made as follows: active = hit-call score of the fitted dose curve at least 0.9, where 1 is the maximum; inconclusive = response in the unintended direction; inactive = score below 0.9.

Target: AR (gene 367) (UniProt P10275)
Assay: ACEA_AR_antagonist_80hr: ACEA Biosciences xCELLigence Real-Time Cell Analysis on Androgen Receptor Antagonism for Proliferation (AID 2283787);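 also: 22Rv1 human prostate cancer cells with growth followed by electrical impedance; hits lower the impedance growth signal relative to DMSO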
Outline: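 Measures real-time proliferation of 22Rv1 prostate cancer cells by electrode impedance at 80 hours after dosing. Test articles ran at eight concentrations (1:4 steps, top 100 uM final) in biological duplicate.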

Chain of AR (gene 367) (P10275 whole entry, looked up): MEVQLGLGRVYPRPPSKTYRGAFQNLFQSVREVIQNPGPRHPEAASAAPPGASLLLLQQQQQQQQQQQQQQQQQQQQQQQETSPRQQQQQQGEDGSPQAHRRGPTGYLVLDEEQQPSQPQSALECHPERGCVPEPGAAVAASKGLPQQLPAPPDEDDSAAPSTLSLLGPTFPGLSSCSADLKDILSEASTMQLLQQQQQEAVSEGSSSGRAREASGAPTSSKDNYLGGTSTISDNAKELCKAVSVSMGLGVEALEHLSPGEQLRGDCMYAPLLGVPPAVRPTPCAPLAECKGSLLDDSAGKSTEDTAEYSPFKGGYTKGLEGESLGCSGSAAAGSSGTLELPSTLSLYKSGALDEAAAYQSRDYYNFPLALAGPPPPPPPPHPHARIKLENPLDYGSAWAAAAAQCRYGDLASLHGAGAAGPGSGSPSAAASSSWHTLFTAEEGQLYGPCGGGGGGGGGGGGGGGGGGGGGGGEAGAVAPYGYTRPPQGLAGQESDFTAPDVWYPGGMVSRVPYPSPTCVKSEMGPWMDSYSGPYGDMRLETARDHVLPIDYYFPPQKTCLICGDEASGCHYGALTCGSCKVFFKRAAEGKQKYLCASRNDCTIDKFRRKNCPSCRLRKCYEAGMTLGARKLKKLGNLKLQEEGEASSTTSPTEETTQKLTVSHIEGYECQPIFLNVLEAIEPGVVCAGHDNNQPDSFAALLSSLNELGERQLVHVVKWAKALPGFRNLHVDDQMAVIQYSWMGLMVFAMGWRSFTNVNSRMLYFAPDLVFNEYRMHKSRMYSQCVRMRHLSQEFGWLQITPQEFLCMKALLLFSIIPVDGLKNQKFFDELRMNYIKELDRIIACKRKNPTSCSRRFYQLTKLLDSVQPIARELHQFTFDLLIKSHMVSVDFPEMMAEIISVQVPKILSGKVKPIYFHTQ

Structure (SMILES)	outcome	AC50
CCCOC(=O)c1ccc(C(=O)OCCC)nc1	inactive	–
CCSC(=O)N(CC(C)C)CC(C)C	inactive	–
N#CSCSc1nc2ccccc2s1	–	15.1 µM (active)
C[C@]12CC[C@@H]3c4ccc(O)cc4C[C@@H](CCCCCCCCCS(=O)CCCC(F)(F)C(F)(F)F)[C@H]3[C@@H]1CC[C@@H]2O (stereo partly drawn)	–	11.9 µM (active)
CCCN(CCC)C(=O)SCC	inactive	–
CCOC(=O)C(C)Oc1ccc(Oc2nc3ccc(Cl)cc3o2)cc1 (stereo not drawn)	–	42.6 µM (active)
O=C(c1ccccc1)C1CCCCC1	inactive	–
Cc1nn(C)c(Oc2ccccc2)c1C=NOCc1ccc(C(=O)OC(C)(C)C)cc1	–	12.7 µM (active)
